In PubChem BioAssay (NCATS):
Inconclusive results are not listed. Active and inactive are the calls of the source. The call rests on the fitted dose curve; in most records, active means well fitted curve in either direction with a large enough effect (not every such curve was filed as active); inconclusive means small, poorly fitted or top-dose-only effect, or another doubt; inactive means flat fitted curve, though single readings scatter.

assay: Stat Signaling Pathway (AID 446); details: ME-180 SIE beta-lactamase reporter, IL-6 stimulated, 5 h; at 17.2 µM (top of the series) unless noted;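 further: ME-180 cervical cancer cells given 40 pM IL-6 alongside compound; SIE-controlled beta-lactamase reporter measured as 460/530 nm FRET emission ratio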
Summary of the method: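 ME-180 cells carrying a SIE-driven beta-lactamase reporter are stimulated with 40 pM IL-6 for 5 h at 37C in the presence of compound. The 460/530 nm FRET substrate ratio is read after 2.5 h at RT. Data are normalised to 300 pM IL-6 and to 125 nM JAK inhibitor controls.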
On the % scale 0 is the no-effect control and ±100 the full control effect.

activity, negative = inhibition, inactive:
CN(C)C=C1C(=O)c2ccccc2C1=O 1.64%, C=CCN(C)CCCNC(=O)/C=N/O 3.74%, CC(=O)c1c(C(C)=O)c(C)n(NC(=O)c2ccncc2)c1C 17%, COc1ccc(C(=O)c2oc3nc(C)cc(C)c3c2N)cc1 -8.18%, COC(=O)c1ccc(Cn2nnc3c(sc4nc(N5CCOCC5)c5c(c43)CCCC5)c2=O)o1 -4.56%, COc1ccc(-c2nn3c(-c4ccccn4)nnc3s2)cc1OC -2.76%, COC(=O)c1cc(OC)c(OC)cc1N -0.00836%, COc1ccc2c(c1)n([O-])c1c([n+]2=O)CCC1 7.82%, CN(C)C(=O)COn1c(SCC(=O)N(C)C)nc2ccccc2c1=O 2.27%, CCNC(=O)N(C)c1nncnc1C(=O)NC -6.45%, Cc1cc2c(c(=O)n1CC1CCCO1)C(c1ccc3c(c1)OCO3)C(C#N)=C(N)O2 (centres undefined) -17.8%, c1cc(-c2nnc3sc(C4CCCCC4)nn23)ccn1 -15.8%, Cc1c(=O)n(OCc2c(F)cccc2F)c2ccccc2[n+]1[O-] 2.13%, Cc1ccccc1COc1ccc(/C(O)=C2/C(=O)C(=O)N(CCCn3ccnc3)C2c2ccco2)cc1 (centres undefined) 3.48%, CC(C)OC(=O)C(CC(=O)O)NCc1ccccc1 (centres undefined) 5.04%, O=C(Nc1ccc(Cl)cn1)C1CCCN1S(=O)(=O)c1ccccc1 (centres undefined) -6.7%, CCOC(=O)c1c(C)cccc1OCC(N)=O -2.4%, COC(=O)c1ccc(C2/C(=C(/O)c3ccc(OC)cc3)C(=O)C(=O)N2c2cc(C)on2)cc1 (centres undefined) -20.1%, CC1(C)CC(=O)C(C2=NC(C)(C)Cc3ccccc32)=C(O)C1 0.129%, COC(=O)CSc1nc(C)c(Oc2ccccc2)c(=O)[nH]1 7.32%, C=C(C)Cn1c(-c2ccc(OC)cc2)nc2ccccc21 5.37%, C=CCN=C(NC#N)SCCc1ccccc1 5.61%, CCOC(=O)c1ccc(CC2S/C(=C(\C#N)C(C)=O)NC2=O)cc1 (centres undefined) -21.4%, CC(C)OCCCNc1ncnc2c1cnn2-c1ccccc1 -0.244%, CCSc1nnc(NC(NC(=O)c2ccco2)(C(F)(F)F)C(F)(F)F)s1 3.98%, CC(C)CN1C(=O)c2ccc(C(=O)Nc3ccccn3)cc2C1=O 4.97%, CCCCOc1ccc(C)cc1CN(CCO)CCO 5.48%, Cc1cc(C)n(CC2CC(=O)N(c3cc(Cl)cc(Cl)c3)C2=O)n1 (centres undefined) 2.96%, Clc1cccc(-c2nn3c(-c4cccc(Cl)c4)nnc3s2)c1 2.11%, C(=N\n1cnnc1)/c1cccnc1 12.5%, COc1ccc(C2CC(c3ccc(C)cc3)Nc3nc(N)nn32)cc1 (centres undefined) 1.75%, COc1ccc(/C(O)=C2/C(=O)C(=O)N(CCCN(C)C)C2c2ccco2)cc1Cl (centres undefined) 4.09%, CCOC(=O)c1[nH]c2cc3c(cc2c1NC(=O)CN1CCC(C)CC1)OCO3 -3.19%, O=C1C=C(O)CC(c2cccs2)C1 (centres undefined) -2.06%, Cc1ccc2cc(CNC(C)(C)C)c(=O)[nH]c2c1 -2.54%, Cc1onc(-c2ccccc2Cl)c1C(=O)N1CCN(c2nc3ccccc3s2)CC1 -3.09%, Cc1cc(C)n(C(=O)CNC(=O)C2COc3ccccc3O2)n1 (centres undefined) 24.9%, COC(=O)/C=c1/s/c(=C(/C#N)C(=O)N2CCCCC2)n(-c2ccccc2)c1=O -5.91%, O=C(O)CC(C(=O)OCCOc1ccccc1)N1CCOCC1 (centres undefined) -1.47%
